Source: PubChem
Pf growth 96h – P. falciparum growth inhibition at 96 hours; P. falciparum luciferase reporter growth, 96 h; Potency, µM (highest dose often 28.7 µM), inactives show top-dose activity change, negative = inhibition, hits mostly inhibitors; 320,000 tested, 6.9% active; AID 504834
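96 h incubation, 37 C, 5% CO2, of luciferase-reporter P. falciparum-infected RBCs (2% hematocrit, 0.05% parasitemia final) with test compounds; endpoint luminescence.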
AMA1-RON2 inh – disrupts binding of P. falciparum AMA1 to RON2; AlphaScreen AMA1-biotinylated RON2 peptide binding; Potency, µM (series often up to 58.2 µM), inactives show top-dose activity change, negative = inhibition, usual class: inhibitors; 360,000 tested, 0.2% active;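 further: 0% = vehicle wells and -100% = peptide control; nearly all actives have a fitted effect of over 45% in size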
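AMA1 (3D7) with his tag at 25 nM final met compounds first, then biotinylated RON2 peptide at 25 nM; detection used donor plus acceptor beads, 10 µg/mL apiece, read by AlphaScreen after 30 min at room temperature.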
HCV inhibitor – blocks hepatitis C virus; Huh7.5.1 HCVcc-Cre infection, luciferase reporter, 44 h; Potency, µM (top dose mostly 41.8 µM), without a hit: top-dose activity change, negative = inhibition, actives largely listed as inhibitors; 340,000 tested, 3.4% active
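Antiviral activity was scored by luciferase reporter output from cells infected with HCVcc-Cre (~0.5 moi) in presence of compound, 44 h infection period, cells seeded 1,000/well 4 h prior.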
Pf growth 48h – P. falciparum growth inhibition at 48 hours (one generation) | P. falciparum luciferase growth in erythrocytes, 48 h | Potency, µM (doses to about 28.7 µM), without a hit: at the highest dose activity change, negative = inhibition, usual class: inhibitors | 310,000 tested, 5.9% active | AID 504832
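A one-generation exposure of luciferase-tagged malaria parasites in RPMI 1640/Albumax erythrocyte culture, 37 C and 5% CO2. Inhibition is inferred from decreased luminescence after adding detection reagent.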
* hit, by the source's call; i = inactive; ? = inconclusive; nt = no result shown; [ ] = remark or other dose. Hits are enriched below; roughly 11% of the tested compounds scored in any of these assays. The call rests on the fitted dose curve; in most records, active means well fitted curve in the direction sought with a large enough effect; inconclusive means small, poorly fitted or top-dose-only effect, or another doubt; inactive means no such curve, though single readings can be large; an effect the other way counts as inactive or inconclusive. Unless noted, on the % scale 0 is the no-effect control and ±100 the full control effect; potency means the concentration at half of the fitted maximal effect.

SMILES	Pf growth 96h	AMA1-RON2 inh	HCV inhibitor	Pf growth 48h
C#CC[N+](CC)(CC)CC#Cc1ccccc1	?	5%	-14%	?
CCn1cc(CN2CCC(n3nccc3NC(=O)c3ccc(OC)cc3)CC2)cn1	13%	8%	18%	-19%
O=C(NCCc1c[nH]c2ccccc12)/C(=C\c1cccnc1)NC(=O)c1cccs1	45%	11%[2.32 µM]	26%	-11%
COc1ccc(-c2cc(-c3ccccc3)[n+](C)c(-c3ccccc3)c2)cc1	?	-10%	?	?
OCC1(CCOc2ccccc2)CCN(Cc2ccccc2C(F)(F)F)CC1	8.3µM*	-7%	6%	22%
COc1ccc(OC)c(CN2C(=O)c3ccccc3C2c2nnnn2C2CCCC2)c1 (stereo not given)	nt	4%	nt	nt
NC(=O)NC1NC(=O)NC1=O (stereo not given)	?	6%	13%	-2%
CC(C)C(c1nnnn1Cc1ccccc1)N(CCCO)Cc1cc2cc3c(cc2[nH]c1=O)OCO3 (stereo not given)	45%	33%	-11%	7.4µM*
CN(C)c1ccc(-c2sc(Nc3ccccc3)n[n+]2-c2ccc(F)cc2)cc1	?	-5%	?	40%
CCN(CC)C(=O)CCn1nc(-c2ccc(C)cc2)c2ccccc2c1=O	-2%	-12%	-3%	7.4µM*
Cc1ccc(C)n1-c1nn(S(=O)(=O)c2ccccc2)c2cccc(F)c12	?	-7%	-1%	?
C#CCOCCOCCOCCNc1nc(N2CCN(C(=O)CCCCCCCCCCNC(=O)[C@H](CCCCN)n3cc(CCO)nn3)CC2)nc(N2CCN(C(=O)CCCCCCCCCCNC(=O)[C@H](CCCN=C(N)N)n3cc(C[C@@H](C)CC)nn3)CC2)n1	4.7µM*	?	?	12µM*
C=CC[C@H](CC(=O)N(CCO)Cc1ccccc1)C(=O)N[C@H](COC(=O)[C@@H](CC=C)CC(=O)OC(C)(C)C)c1ccccc1	nt	-3%	?	nt
CN(C)c1ccc(N=Nc2cccc3ccoc23)cc1	203%	14µM*	-16%	i
CCn1cc(CNC(=O)c2ccc(OC3CCN(Cc4ccccn4)CC3)cc2)cn1	?	54%	10µM*	25%
Cc1ccc(NC(=O)C(OC(=O)c2ccc(F)cc2)c2ccccc2)cc1Cl (stereo not given)	-104%	-8%[11.6 µM]	-40%	?
CN(C)C(CNC(=O)C1CC(=O)N(Cc2ccccc2)C1)c1ccccc1 (stereo not given)	28%	11%	2%	-7%
N#CC(C(=O)C1CCCCC1)c1nc2ccccc2[nH]1 (stereo not given)	?	48%	10µM*	?
Cc1ccc(-c2nnc(Nc3ccc(C(N)=O)cc3)c3ccccc23)cc1S(=O)(=O)NCC1CCCO1 (stereo not given)	?	6%	6%	8.3µM*
CS(=O)(=O)c1nc(-c2ccccc2)cc(-c2ccccc2)c1C#N	1.7µM*	0%	28µM*	?
CC(C)Cn1c(N)c(C(=O)CSc2nnc(-c3ccco3)n2C)c(=O)n(C)c1=O	1.3µM*	46%	16%	5.2µM*
CCC(Sc1nc2n[nH]c(C)c2c(=N)n1-c1ccc(C)c(Cl)c1)C(=O)N1CCOCC1 (stereo not given)	23%	1%	?	13µM*
Cc1ccc([N+](=O)[O-])c2cccnc12	38%	-25%	9%	14%
C=CCn1c(=O)c2c(nc(-n3nc(C)cc3C)n2C)n(C)c1=O	-1%	-15%	8%	10µM*
COc1ccc(NC(=O)COc2ccccc2C)cc1S(=O)(=O)N1CCCCC1	?	-3%	8.9µM*	-19%
SMILES	Pf growth 96h	AMA1-RON2 inh	HCV inhibitor	Pf growth 48h
CCOC(=O)c1ccc2c(c1)n(CC)c(/C=C/N(C)c1ccccc1)[n+]2CC	-1%	7%	?	1.2µM*
CCOC(=O)c1ccccc1NC1c2ccccc2C(=O)N1c1cc(C)ccn1 (stereo not given)	?	10%	?	nt
CC(=O)n1cc([C@H]2C=C(C(=O)NCc3ccccc3)O[C@@H](OCc3ccc(CO)cc3)C2)c2ccccc21	2.1µM*	-13%	?	?
O=C(CCCSc1ccccc1)Nc1nc(-c2ccccn2)cs1	7.4µM*	?	?	nt
COc1ccc2cnn(CCOc3cc(C)ccc3C(C)C)c(=O)c2c1OC	10µM*	-6%	?	?
COc1ccccc1N1CCN(C(=O)CCn2c(=O)[nH]c3ccccc3c2=O)CC1	nt	7%	0%	-11%
COc1ccc(N2CCN(c3ccnc4cc(Cl)ccc34)CC2)cc1	7.4µM*	-18%	?	?
CCOc1ccc(CNC(=O)C2CCN(c3nn4c(=O)cc(C)nc4s3)CC2)cc1	?	5%	-6%	-19%
CCOC(=O)c1cn(CC)c2cc(N3CCOCC3)c(F)cc2c1=O	14%	13%	-22%	1.9µM*
COc1ccccc1-c1nnc2sc(-c3ccc(N(C)C)cc3)nn12	12µM*	-5%	?	?
FC(F)(F)c1ccc(-c2noc(CN3CCCN(C4CCCCC4)CC3)n2)cc1	9.3µM*	7%	?	?
O=C(O)c1cc(=O)[nH]c2ccccc12	nt	-5%	11%	nt
Cc1c(NS(=O)(=O)c2cc(C(=O)NCc3cccnc3)cc(Cl)c2Cl)c(=O)n(-c2ccccc2)n1C	?	4%	-8%	12µM*
O=c1[nH]c(CN2CCN(c3ccccc3O)CC2)nc2scc(-c3ccccc3Cl)c12	9.3µM*	92%	13µM*	5.2µM*
Cc1ccc(/C=C/C(=O)O)cc1S(=O)(=O)Nc1ccccc1C(=O)O	10µM*	4%	6%	-10%
CCOC(=O)C1CCCN(c2ncnc3c2oc2ccccc23)C1 (stereo not given)	56%	-1%	5%	49%
Cc1nc2ccccc2n1CC(O)COCC1CC=CCC1 (stereo not given)	18%	40%	11µM*	?
COc1ccc(CN2CCC[C@]3(N[C@H](c4ccccc4)[C@@H]4C(=O)N(C)C(=O)[C@@H]43)C2=O)cc1	nt	-2%	nt	nt
O=C1OCCN1c1c(-c2ccccc2)c(-c2cccs2)nc2c(-c3ccccc3)cccc12	?	6%	-23%	?
O=C(Nn1c(SCc2ccc(F)cc2)nc2ccsc2c1=O)c1ccccc1	13µM*	0%	7%	39%
CCC(C)NC(=O)c1cc2cc3ccc(OC)cc3nc2s1 (stereo not given)	7%	-1%	?	nt
CCOC(=O)c1c(C)[nH]c(C(=O)COC(=O)c2cc(C)oc2C)c1C	21%	18%	?	-2%
COc1cc(/C=C/CNC[C@H]2O[C@@H](n3cnc4c(N)ncnc43)[C@H](O)[C@@H]2O)ccc1O	nt	9%	nt	nt
CC(C)C(NC(=O)c1ccc(C(C)(C)C)cc1)C(=O)Nc1ccc(N2CCOCC2)cc1 (stereo not given)	?	-6%	7%	13µM*
CC1CCCCN1S(=O)(=O)c1ccc(C(=O)Nc2nnc(C3CC3)o2)cc1 (stereo not given)	12µM*	29%	?	?
CCOC(=O)c1c(-c2ccc(F)cc2)csc1NC(=O)CCN1C(=O)c2ccccc2C1=O	?	0%[2.32 µM]	10%	-5%
O=C(NC1CCN(C(=O)N2c3ccccc3Sc3ccccc32)CC1)c1ccccc1F	?	-22%	?	2.9µM*
COCCCN=Cc1c(C)[nH]n(-c2ccc(Br)cc2Br)c1=O	17%	1%	1%	25%
Cc1ccccc1-n1nc(C)c2cc(C(=O)N3CCOCC3)sc21	3.3µM*	6%	6%	-17%
